Source: PubChem BioAssay
Only some compounds are listed: those with a hit (about 7.6% of all), similar ones and a draw of the others.
ELG1 DNA repair: qHTS screen for small molecules that inhibit ELG1-dependent DNA repair in human embryonic kidney (HEK293T) cells expressing luciferase-tagged ELG1. HEK293T ELG1-luciferase reporter, luminescence, 16 h; DNA damage induced by 5-fluorouridine. Potency, µM (titrated, usually from 46.1 µM), inactives show at the highest dose activity change, negative = inhibition, usual class: inhibitors. hit rate 2.3% among 330,000. AID 504467, 2011; also: potency is read from the fitted curve at half-maximal effect; % is scaled to controls: 0 for no effect and ±100 for the full control effect; nearly all actives have a fitted effect of over 55% in size
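Luminescence from the luciferase reporter, measured 30 min after ONE-Glo reagent at room temperature, was the read-out. Beforehand, 2,000 cells per well were exposed for 16 hr at 37 °C to 5-fluorouridine together with compound or vehicle.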
VP16 counter: VP16 counterscreen qHTS for inhibitors of ROR gamma transcriptional activity; Drosophila S2 Gal4-VP16 UAS-luciferase, luminescence, 20 h; Potency, µM (top dose mostly 53.6 µM), without a hit: at the top dose activity, negative = inhibition, most hits filed as inhibitors; hit rate 3.5% among 310,000; AID 2546, 2010;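 also: Gal4-VP16 expression switched on by copper sulfate through the metallothionein promoter; potency is read from the fitted curve at half-maximal effect; % is scaled to controls: 0 for no effect and ±100 for the full control effect; nearly all actives have a fitted effect of over 50% in size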
RORg inh: qHTS for inhibitors of ROR gamma transcriptional activity | Nuclear receptor ROR-gamma (Mus musculus), P51450 | Drosophila S2 Gal4-RORgamma UAS-luciferase reporter, 20 h | Potency, µM (titrated, usually from 53.6 µM), inactives show at the top dose activity change, negative = inhibition, hits mostly inhibitors | hit rate 5.4% among 310,000 | AID 2551, 2010; also: potency is read from the fitted curve at half-maximal effect; % is scaled to controls: 0 for no effect and ±100 for the full control effect; nearly all actives have a fitted effect of over 60% in size
Target sequence (P51450 whole entry, looked up, the tested form may be a part): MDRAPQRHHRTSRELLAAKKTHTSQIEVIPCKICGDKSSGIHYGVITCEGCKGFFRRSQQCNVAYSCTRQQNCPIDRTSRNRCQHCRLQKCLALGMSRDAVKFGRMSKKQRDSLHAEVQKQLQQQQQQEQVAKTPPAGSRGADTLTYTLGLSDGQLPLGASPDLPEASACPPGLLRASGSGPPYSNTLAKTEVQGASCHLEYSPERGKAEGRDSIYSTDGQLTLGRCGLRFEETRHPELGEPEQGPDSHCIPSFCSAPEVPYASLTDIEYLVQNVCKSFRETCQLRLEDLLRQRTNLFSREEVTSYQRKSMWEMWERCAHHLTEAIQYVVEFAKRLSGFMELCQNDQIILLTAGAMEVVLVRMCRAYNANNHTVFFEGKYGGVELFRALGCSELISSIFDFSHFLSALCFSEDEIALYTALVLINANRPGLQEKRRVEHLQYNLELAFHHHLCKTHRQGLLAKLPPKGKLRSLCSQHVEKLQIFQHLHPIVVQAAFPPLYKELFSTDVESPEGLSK
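Compounds are pin-transferred onto Drosophila Schneider cells expressing a copper-inducible Gal4–ROR gamma transactivation domain fusion. After 1 hr, copper sulfate is added to 700 uM final; luciferase is read 20 hr later.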
Giardia killer: Small Molecules that selectively kill Giardia lamblia: qHTS; Giardia lamblia trophozoite viability; activity change, % at 7.66 µM, hits read low; hit rate 0.15% among 340,000; in the data active = activity change below about -80%; inconclusive = between about -30% and that limit;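 also: parasites exposed to compound for two days anaerobically before the ATP read; % is scaled to controls: 0 for no effect and ±100 for the full control effect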
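Viability, read as ATP luminescence: trophozoites at 100 cells/well, compound added, 48 hrs anaerobic at 37 deg C, then 15-30 min room-temperature development before reading.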
BRCA1 expr up: qHTS Assay to Identify Small Molecule Activators of BRCA1 Expression. hit rate 1.1% among 380,000. MCF7-BRCA1-FFLuc reporter, luminescence, 48 h; response scale: scaled: vehicle 0%, 10 µM genistein 100%. Potency, µM (titrated, usually from 46.1 µM), inactives show top-dose activation, actives largely listed as activators; also: potency is read from the fitted curve at half-maximal effect; nearly all actives have a fitted effect of over 80% in size
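48 h compound treatment of MCF7-BRCA1-FFLuc cells (phenol-red free MEM, 37 °C), then 15 min with luciferase substrate and luminescence imaging.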
p53 reactivation: qHTS assay for re-activators of p53 using a Luc reporter. H1299 p53-A138V BP100-luciferase reporter, luminescence, 24 h. Potency, µM (series often up to 92.2 µM), for the others: at the highest dose activity change, positive = activation, most hits filed as activators. AID 504706, 2011. hit rate 0.063% among 320,000; also: potency is read from the fitted curve at half-maximal effect; % of control where 0% means no effect; nearly all actives have a fitted effect of over 45% in size
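p53-null H1299 cells stably carrying temperature-sensitive p53-A138V and a BP100-luciferase reporter were pinned with compounds (4-point, 1:5 series) and held 24 hrs at 37 deg C. Luminescence was read 10 min after detection reagent.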
* = called active by the depositor; ? = inconclusive; nt = no result shown; [ ] = remark or other dose. Unless noted, calls follow the shape of the dose curve; as a rule, active = well fitted curve in the direction sought with a large enough effect; inconclusive = small, poorly fitted or top-dose-only effect, or another doubt; inactive = no such curve, though single readings can be large; an effect the other way counts as inactive or inconclusive.

SMILES | ELG1 DNA repair | VP16 counter | RORg inh | Giardia killer | BRCA1 expr up | p53 reactivation
COc1ccc(CCNC(C)=O)cc1 | 15.1% | 0.2% | -4.9% | 1.5 | 1.6% | 2.0%
Cc1ccccc1NC(=S)NC(=O)CCc1ccccc1 | -0.5% | -9.7% | 18.9% | 7.7 | 12.4% | 6.7%
Nc1sccc1C(=O)c1ccc(Cl)cc1 | ? | nt | 12.2%[0.365 µM] | 4.7 | 6.31µM* | ?
CCOC(=O)/C(=C\c1ccccc1)C(=O)c1cc(C(C)=O)c(Nc2ccccc2)s1 | ? | ? | 7.08µM* | 1.9 | -101.6% | -12.4%
Cc1cc(C)cc(-n2c(C)cc(/C=N/NC(=O)CN(c3c(C)cccc3C)S(C)(=O)=O)c2C)c1 | -3.2% | -20.5% | 12.6µM* | -4.0 | -37.7% | 1.2%
CSc1nsc(SCC(=O)Nc2ccc(C(N)=O)cc2)n1 | ? | ? | 3.16µM* | 32.0 | -21.9% | 0.2%
O=C(CSc1nccn1-c1ccccc1)Nc1nc2ccccc2s1 | nt | nt | nt | nt | 11.2µM* | nt
O=C(Nc1nc2cc3c(cc2s1)OCCO3)c1cccs1 | ? | ? | ? | -24.1 | -36.0% | 6.3%
CCN(CC)S(=O)(=O)c1cccc(C(=O)N/N=C(\C)c2cccs2)c1 | ? | ? | 3.55µM* | -19.3 | 79.7% | -5.7%
CCn1cc(C(=O)NCc2ccco2)c(=O)c2cc(S(=O)(=O)N3CCc4ccccc4C3)ccc21 | 10.3µM* | -15.0% | 27.9% | -22.8 | -40.4% | 9.7%
Cn1cccc1/C=N/NC(=O)c1ccncc1 | -3.6% | 3.7% | ? | -12.5 | 0.7% | 1.4%
Cc1cc(O)c(C(C)C)cc1N=Cc1ccccc1O | 5.0% | ? | -81.6% | -4.3 | -18.6% | -15.0%
O=C(Cc1cccs1)NNC(=S)NCc1ccco1 | 2.3% | -4.8% | 14.1µM* | -25.2 | -6.8% | 4.0%
CCC(=O)N1CCc2cc(OC)c(OC)cc2C1COc1ccccc1OC (centres undefined) | ? | 4.7% | 5.1% | 10.5 | -8.7% | -3.2%
CN(Cc1cnn(-c2ccccc2)c1)C(=O)c1ccc(S(=O)(=O)NCc2ccco2)cc1 | nt | nt | nt | nt | -21.8% | nt
O=C(CNC(=O)c1ccccc1F)N/N=C/c1cccs1 | ? | -11.9% | -14.7% | -10.7 | 10µM* | 14.7%
Cc1c(C#N)sc2nc(-c3ccccc3)nc(N3CCCC3)c12 | 11.2% | nt | 0.0%[0.365 µM] | 5.4 | -15.3% | 8.1%
Cc1ccc(-c2nc(N)sc2-c2ccccc2)cc1C | -4.3% | 10µM* | 7.94µM* | 5.0 | -61.3% | 7.6%
Clc1ccc(C2CC(c3cccs3)n3ncnc3N2)cc1 (centres undefined) | 3.1% | -23.6% | -9.4% | -3.9 | -1.5% | -0.6%
O=C(Nc1ccc(N2CCCC2)c(Cl)c1)c1cccs1 | ? | -24.8% | 10.5% | -6.2 | ? | 3.0%
CC(/C=N/n1c(COc2ccccc2)n[nH]c1=S)=C\c1ccco1 | -18.2% | -19.1% | 7.08µM* | 6.7 | -10.6% | -3.0%
Cc1ccccc1NC(=O)CCN1CCN(C)CC1 | 2.8% | -9.6% | 10µM* | -6.6 | 32.3% | nt
O=Nc1onc(-c2ccc([N+](=O)[O-])cc2)c1NO | -8.8% | 4.47µM* | 3.55µM* | 8.7 | -11.8% | 4.1%
O=C(O)c1sccc1SCc1ccc(Cl)cc1Cl | 21.8% | -11.6% | 10.0% | -2.5 | 11.9% | -0.5%
COc1cc(C(=O)Nc2cccc(-c3nc4cc(C)ccc4o3)c2)cc(OC)c1OC | 14.6µM* | -14.9% | ? | -0.7 | 16.1% | 11.4%
Nc1ccc2nc(-c3cccnc3)[nH]c2c1 | 21.8% | 7.1% | 30.7% | 3.0 | 22.5% | 9.4%
COc1ccc(N2CCC(CNC(=S)Nc3cc(C)ccc3C)C2)cc1 (centres undefined) | ? | 10µM* | 1.78µM* | 2.6 | -17.6% | -0.9%
O=C(COC(=O)c1ccccc1)NC12CC3CC(CC(C3)C1)C2 | 23.7% | nt | nt | 4.0 | -4.0% | 3.4%
CC1Nc2ncnc(N3CCc4ccccc4C3)c2N(Cc2ccccc2)C1=O (centres undefined) | nt | nt | nt | nt | -12.0% | nt
CCOC(=O)c1cc(NC(=O)c2ccoc2C)cc(C(=O)OCC)c1 | 9.2µM* | -11.3% | 5.0% | -2.0 | -21.1% | -2.1%
